Hits are enriched below; roughly 19% of the tested compounds scored in any of these assays.
DT40 TDP1 no CPT = qHTS for Inhibitors of human tyrosyl-DNA phosphodiesterase 1 (TDP1): qHTS in cells in absence of CPT; DT40 Tdp1-/- hTDP1 cells, no CPT, ATP luminescence, 48 h; Potency, µM (top dose mostly 46.2 µM), without a hit: top-dose activity change, negative = growth inhibition, hits mostly inhibitors; 420,000 tested, 15% active; also: potency is read from the fitted curve at half-maximal effect; nearly all actives have a fitted effect of over 55% in size
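Growth of hTDP1-complemented DT40 Tdp1-knockout cells is measured by ATP luminescence after at least 48 hr compound exposure at 37 °C, with DMSO substituting for the 20 nM CPT used in the parallel screen.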
HT1080 IDH1KD tx = HT-1080 IDH1 knockdown cell toxicity (counter line); 360,000 tested, 2% active; HT-1080 IDH1 knockdown viability, ATP luminescence, 48 h; AID 686971; Potency, µM (highest dose often 46.1 µM), for the others: at the highest dose activity, negative = toxicity, hits mostly cytotoxic;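 also: potency is read from the fitted curve at half-maximal effect; 0% = DMSO wells and -100% = cell-free medium wells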
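Assay cells: HT-1080 with IDH1 knockdown, 750 per well, RPMI/5% FBS. Exposure: 48 h at 37 °C following 2 h pre-incubation. Read: CellTiter-Glo luminescence; fitted concentration-response, curve class assigned.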
DT40 TDP1 CPT = growth inhibition of DT40 Tdp1-/-;hTDP1 cells with camptothecin (screen for TDP1 inhibitors). AID 686979. 420,000 tested, 12% active. chicken DT40 Tdp1-/-;hTDP1 cells + 20 nM CPT, ATP luminescence, 48 h. Potency, µM (doses to about 46.2 µM), for inactives: top-dose activity change, negative = growth inhibition, most hits filed as inhibitors; also: potency is read from the fitted curve at half-maximal effect; nearly all actives have a fitted effect of over 55% in size
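Chicken DT40 Tdp1-/- cells complemented with human TDP1, 400 cells/well, exposed to compounds plus 20 nM camptothecin for at least 48 h at 37 C; viability read as ATP content by CellTiter-Glo luminescence.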
HT1080-NT tox = kills 2HG-producing HT-1080-NT fibrosarcoma cells; HT-1080-NT fibrosarcoma viability, CellTiter-Glo ATP luminescence, 48 h; Potency, µM (titrated, usually from 46.1 µM), for inactives: at the top dose activity, negative = less viability, hits mostly cytotoxic; 360,000 tested, 1.6% active;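 also: NT is the 2HG producing partner of a matched IDH1 knockdown line; potency is read from the fitted curve at half-maximal effect; 0% = DMSO-treated cells and -100% = media-only wells without cells; nearly all actives have a fitted effect of over 55% in size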
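Luminescent CellTiter-Glo readout after 48 hours of compound exposure at 37 degrees C defined viability of HT-1080-NT cells. Activity was normalized to DMSO wells and cell-free media wells; concentration-response curves were fitted and assigned curve classes.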
ELG1 DNA repair = ELG1-dependent DNA repair inhibition | HEK293T ELG1-luciferase reporter, luminescence, 16 h; DNA damage induced by 5-fluorouridine | AID 504467 | 330,000 tested, 2.3% active | Potency, µM (series often up to 46.1 µM), for the others: at the highest dose activity change, negative = inhibition, actives largely listed as inhibitors; also: potency is read from the fitted curve at half-maximal effect; nearly all actives have a fitted effect of over 55% in size
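DMSO vehicle served as the neutral condition. Each well held 2,000 cells given 5-fluorouridine plus compound; after 16 hr at 37 °C/5% CO2, ONE-Glo was added and luciferase measured 30 min later.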
IL-1B inflam inh = inhibitors of inflammasome signaling (IL-1 beta secretion); AID 743279; 360,000 tested, 4.7% active; THP-1 LPS/ATP IL-1B secretion, AlphaLISA, 16 h; active compounds read low; activity change, % at 57.5 µM; in the data active = activity change below about -50%; inconclusive = mostly about -30% to -49%
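Secreted IL-1B measured by AlphaLISA bead assay after 16 h compound exposure of THP-1 cells; compounds (final up to 57.5 uM) added 1 h before LPS (250 ng/mL) and ATP (1.25 mM) stimulation; lower signal means less secretion.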
The depositor's hits bear a star; ? = inconclusive; nt = not tested or not shown. Unless noted, calls follow the shape of the dose curve; as a rule, active = well fitted curve in the direction sought with a large enough effect; inconclusive = small, poorly fitted or top-dose-only effect, or another doubt; inactive = no such curve, though single readings can be large; an effect the other way counts as inactive or inconclusive. Unless noted, % is scaled to controls: 0 for no effect and ±100 for the full control effect.

SMILES	DT40 TDP1 no CPT	HT1080 IDH1KD tx	DT40 TDP1 CPT	HT1080-NT tox	ELG1 DNA repair	IL-1B inflam inh
Cc1nn2c(N3CCCC3)c3c(nc2c1-c1ccccc1)CCC3	?	-2%	?	5%	?	16
Fc1cccc(-c2cc3nc4c(c(NCc5ccco5)n3n2)CCCC4)c1	-19%	-13%	?	?	?	-92*
CCOc1ccc(NC(=O)Cn2c(=O)oc3cc(S(=O)(=O)NC4CCCC4)ccc32)cc1	12µM*	nt	15µM*	nt	nt	nt
CC(C)(C)C1CCc2c(sc(NC(=O)C3CCCO3)c2C(N)=O)C1 (stereo not given)	18µM*	?	?	?	12%	-9
CS(=O)(=O)c1ccccc1C(=O)Nc1ccc(-c2nc3ccccc3o2)cc1	23µM*	-2%	?	1%	?	31
COCCC(=O)N1CCC(C(=O)Nc2ccc(Oc3ccccc3)nc2)CC1	1%	8%	?	12%	?	16
COC1OC2COC(c3ccccc3)OC2C(O)C1NC(=O)c1ccccc1 (stereo not given)	?	22%	0%	21%	nt	7
Cc1nc2sccn2c(=O)c1S(=O)(=O)Nc1cccc(Cl)c1C	?	0%	?	-2%	?	10
CC(=O)NC(C)(c1ccccc1)c1nc(-c2ccc(S(C)(=O)=O)cc2)cs1 (stereo not given)	-24%	1%	?	-12%	nt	-20
COc1ccc(CCNc2oc(COc3ccccc3F)nc2C#N)cc1	?	-7%	?	-1%	5%	2
C[C@@H]1CCCCO[C@H](CN(C)S(=O)(=O)c2cccs2)[C@@H](C)CN([C@H](C)CO)C(=O)c2cc(NC(=O)Nc3ccc4c(c3)OCO4)ccc2O1	?	10%	?	-13%	nt	?
O=S(=O)(NCc1cccnc1)c1ccc2ccccc2c1	21µM*	-6%	?	-11%	0%	0
CCCOc1nc2c(c(=O)n(C)c(=O)n2C)n1Cc1cccc2ccccc12	6.5µM*	7%	12µM*	10%	16µM*	-16
O=C(NCCc1nnc2n1CCN(Cc1ccccn1)CC2)c1ccc(F)cc1	-14%	nt	-1%	nt	nt	nt
Cc1ccc(S(=O)(=O)Nc2ccc3c(c2)C(=O)N([C@@H](C)CO)C[C@@H](C)[C@@H](CN(C)CC2CC2)OCCCC[C@@H](C)O3)cc1	?	9%	?	13%	nt	16
Cc1cc(Cl)ccc1OCCCC(=O)NO	18µM*	21µM*	8.2µM*	21µM*	?	-11
CCCCc1cc(=O)oc2cc(C)cc(OCC(=O)NC(Cc3ccc(Cl)cc3)C(=O)O)c12 (stereo not given)	0%	8%	25%	-1%	-15%	44
O=C(c1ccccc1)N1CCCCC(Sc2nnc3ccccn23)C1=O (stereo not given)	-7%	6%	-17%	2%	18%	0
CCCCN(CCCC)c1ccc(C=Nc2ccc(/C=C/c3ccnc4ccccc34)cc2)cc1C	10µM*	nt	11µM*	nt	nt	nt
Cc1cc(C)c(Cn2c3ccccc3c3cnn(CC(=O)NCc4cccs4)c(=O)c32)c(C)c1	21µM*	nt	15µM*	nt	nt	nt
CCc1cccc2c1NC(=O)C21N2CCCC2C(C(=O)c2ccc3ccccc3c2)C12C(=O)Nc1ccccc12 (stereo not given)	13µM*	-10%	18µM*	-7%	-7%	-105*
Nc1[nH]c(C(=O)c2ccccc2)c(-c2ccc(Br)cc2)c1C(=O)c1cccs1	?	8%	-24%	12%	nt	25
Cc1ccc(N2CCCn3c2nc2c3c(=O)n(CC(=O)OCc3ccccc3)c(=O)n2C)cc1C	nt	nt	nt	nt	0%	nt
N#Cc1c(C#N)c(SSc2c(C#N)c(C#N)c(N)n2-c2ccccc2)n(-c2ccccc2)c1N	4.6µM*	6%	4.6µM*	12%	nt	-2
O=C1CC(c2nnc(Cc3ccccc3Cl)o2)CN1c1ccccc1 (stereo not given)	-3%	nt	-2%	nt	nt	nt
SMILES	DT40 TDP1 no CPT	HT1080 IDH1KD tx	DT40 TDP1 CPT	HT1080-NT tox	ELG1 DNA repair	IL-1B inflam inh
CCOC(=O)c1[nH]c2ccc(F)cc2c1NC(=O)CN1CCN(C/C=C/c2ccccc2)CC1	?	26µM*	?	21µM*	?	-79*
C[C@@H]1Cc2[nH][nH]c(=O)c2[C@H](C)O1	-2%	10%	2%	25%	nt	57
Cc1cccc(C(=O)N/C(=C\c2ccco2)C(=O)N2CCCC2)c1	-25%	5%	-3%	5%	24%	9
COC1=NC(=C(c2ccccc2)c2ccccc2)OC1=O	-29%	8%	-24%	6%	nt	0
CCN1CCCC1CNC(=O)c1ccc2c(c1)NC(=O)/C(=C\c1ccccc1Cl)S2 (stereo not given)	?	-29%	?	-18%	nt	?
O=C(NCCCN1CCN(c2ccc(F)cc2)CC1)c1cc2c(Cl)nc3ccccc3c2s1	4.6µM*	nt	7.3µM*	nt	nt	nt
CC1(C(=O)NCc2cccnc2)CCN1C(=O)c1cccc(F)c1 (stereo not given)	21%	?	-3%	5%	nt	47
COc1ccccc1Nc1nc2ccc(Cl)cc2nc1-n1nc(C)cc1C	1%	nt	-3%	nt	nt	nt
CCCCn1c(N)c(-c2nc3ccccc3s2)c2c([N+](=O)[O-])nn(C)c(=O)c21	?	23%	?	6%	1µM*	9
CCc1ccc(OCC(=O)Nc2ccc(-c3cc4ccccc4oc3=O)c(OC)c2)cc1	7.3µM*	?	6.5µM*	?	-5%	7
CC1(c2nnnn2Cc2ccccc2)CCC(=O)N1Cc1ccco1 (stereo not given)	-12%	4%	2%	18%	nt	0
O=C(CCc1nc(-c2ccccc2F)no1)Nc1cccc(C(F)(F)F)c1	15µM*	nt	18µM*	nt	nt	nt
COc1cc(CCC(=O)N2CCN(c3cccc(C)c3C)CC2)cc(OC)c1OC	10µM*	-6%	12µM*	-18%	18µM*	5
COc1cc2c(cc1OC)C1C/C(=N\O)C(CC(C)C)CN1CC2 (stereo not given)	21µM*	-2%	?	0%	-1%	30
COc1ccc(Cl)cc1NC(=O)CN1CCC(n2nnc3ccccc32)CC1	?	0%	-28%	1%	7.3µM*	-3
C[C@@H]1CC=C[C@@H]2[C@H]1C(=O)N(Cc1ccccc1)[C@H]2c1ccccc1Br	16µM*	?	18µM*	?	?	-16
